A word on the residual activity: it is the signal under treatment as a percentage of the control signal.

The structures appear in SMILES notation.

These results are taken from ChEMBL document CHEMBL2218924, “A broad activity screen in support of a chemogenomic map for kinase signalling research and drug discovery” (Biochem J, 2013).

The target of test [1] is Tyrosine-protein kinase FRK (Homo sapiens) (UniProt P42685). The conditions noted are these: at 1 µM.
Test [2] has the same target. As to conditions: at 10 µM; call rule not given here.
In test [3] the target is T1, Phosphorylase b kinase gamma catalytic chain, liver/testis isoform (Homo sapiens) (UniProt P15735).
T1 sequence (whole entry): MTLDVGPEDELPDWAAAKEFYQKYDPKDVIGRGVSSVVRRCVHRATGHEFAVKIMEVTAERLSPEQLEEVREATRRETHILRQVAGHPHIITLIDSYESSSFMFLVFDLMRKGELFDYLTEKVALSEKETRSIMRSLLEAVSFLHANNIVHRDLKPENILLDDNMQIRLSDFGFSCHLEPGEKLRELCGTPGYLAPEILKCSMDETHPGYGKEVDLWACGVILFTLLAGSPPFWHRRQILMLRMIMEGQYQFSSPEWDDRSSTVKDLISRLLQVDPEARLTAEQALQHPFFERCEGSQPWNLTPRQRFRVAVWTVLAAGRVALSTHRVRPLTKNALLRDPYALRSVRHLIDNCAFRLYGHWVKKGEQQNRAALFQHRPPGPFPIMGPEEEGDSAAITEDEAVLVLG
As to conditions: at 1 µM.

In test [4] the target is T1, Phosphorylase b kinase gamma catalytic chain, liver/testis isoform (Homo sapiens). As to conditions: at 10 µM.
Test [5] addresses Serine/threonine-protein kinase pim-1 (Homo sapiens) (UniProt P11309). As to conditions: at 1 µM.
For test [6] the target is unchanged. As to conditions: at 10 µM.
Test [7] concerns the target Serine/threonine-protein kinase pim-2 (Homo sapiens) (UniProt Q9P1W9). The conditions noted are these: at 1 µM.
For test [8] the target is unchanged. The conditions noted are these: at 10 µM.
For test [9], the target named is Serine/threonine-protein kinase pim-3 (Homo sapiens) (UniProt Q86V86). The conditions noted are these: at 1 µM.
Test [10] has the same target. As to conditions: at 10 µM.
Test [11] addresses Serine/threonine-protein kinase PLK1 (Homo sapiens) (UniProt P53350). The conditions noted are these: at 1 µM.
Test [12] shares this target. The conditions noted are these: at 10 µM.
Test [13] concerns the target Serine/threonine-protein kinase PLK3 (Homo sapiens) (UniProt Q9H4B4). As to conditions: at 1 µM.
Test [14] has the same target. As to conditions: at 10 µM.
For test [15], the target named is T2, cAMP-dependent protein kinase catalytic subunit PRKX (Homo sapiens) (UniProt P51817).
T2 sequence (whole entry): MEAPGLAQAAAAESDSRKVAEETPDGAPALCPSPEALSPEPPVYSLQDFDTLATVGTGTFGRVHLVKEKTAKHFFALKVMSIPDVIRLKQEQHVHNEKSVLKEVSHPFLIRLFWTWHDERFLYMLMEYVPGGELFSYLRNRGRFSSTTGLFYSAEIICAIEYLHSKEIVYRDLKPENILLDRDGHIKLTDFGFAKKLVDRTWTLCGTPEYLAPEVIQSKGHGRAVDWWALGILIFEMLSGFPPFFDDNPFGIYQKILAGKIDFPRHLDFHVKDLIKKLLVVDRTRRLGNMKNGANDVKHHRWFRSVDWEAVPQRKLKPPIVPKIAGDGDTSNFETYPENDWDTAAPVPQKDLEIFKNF
As to conditions: at 1 µM.

Test [16] concerns the target T2, cAMP-dependent protein kinase catalytic subunit PRKX (Homo sapiens). As to conditions: at 10 µM.
For test [17], the target named is Protein-tyrosine kinase 2-beta (Homo sapiens) (UniProt Q14289). The conditions noted are these: at 1 µM.
Protein-tyrosine kinase 2-beta (Homo sapiens), sequence (Q14289 whole entry, looked up): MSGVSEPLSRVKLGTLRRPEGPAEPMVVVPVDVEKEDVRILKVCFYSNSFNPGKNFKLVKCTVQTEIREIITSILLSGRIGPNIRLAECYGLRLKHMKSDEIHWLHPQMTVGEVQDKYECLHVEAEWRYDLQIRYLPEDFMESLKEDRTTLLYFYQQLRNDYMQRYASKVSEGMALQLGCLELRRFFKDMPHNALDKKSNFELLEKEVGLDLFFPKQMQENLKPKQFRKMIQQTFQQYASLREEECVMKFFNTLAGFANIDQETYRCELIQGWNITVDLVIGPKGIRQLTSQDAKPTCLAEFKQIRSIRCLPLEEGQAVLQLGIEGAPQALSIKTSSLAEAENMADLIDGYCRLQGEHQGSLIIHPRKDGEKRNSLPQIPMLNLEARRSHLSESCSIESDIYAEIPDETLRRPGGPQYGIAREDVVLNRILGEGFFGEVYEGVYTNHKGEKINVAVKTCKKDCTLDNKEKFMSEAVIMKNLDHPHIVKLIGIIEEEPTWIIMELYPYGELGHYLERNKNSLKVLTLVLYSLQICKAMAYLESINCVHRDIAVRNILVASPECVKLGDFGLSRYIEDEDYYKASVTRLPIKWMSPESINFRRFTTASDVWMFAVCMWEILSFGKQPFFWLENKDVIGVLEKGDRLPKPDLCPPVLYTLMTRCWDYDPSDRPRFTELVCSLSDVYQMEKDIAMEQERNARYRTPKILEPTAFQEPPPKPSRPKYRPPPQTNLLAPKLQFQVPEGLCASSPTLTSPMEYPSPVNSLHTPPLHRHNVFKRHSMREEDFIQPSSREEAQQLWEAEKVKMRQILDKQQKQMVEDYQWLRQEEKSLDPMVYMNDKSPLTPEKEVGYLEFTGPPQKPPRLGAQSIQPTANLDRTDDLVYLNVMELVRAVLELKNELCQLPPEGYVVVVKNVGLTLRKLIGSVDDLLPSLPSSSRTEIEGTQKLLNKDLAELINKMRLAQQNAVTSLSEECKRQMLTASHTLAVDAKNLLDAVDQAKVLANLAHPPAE
The target is the same in test [18]. The conditions noted are these: at 10 µM.
Test [19] deals with Receptor-interacting serine/threonine-protein kinase 2 (Homo sapiens) (UniProt O43353). The conditions noted are these: at 1 µM.
Receptor-interacting serine/threonine-protein kinase 2 (Homo sapiens), sequence (O43353 whole entry): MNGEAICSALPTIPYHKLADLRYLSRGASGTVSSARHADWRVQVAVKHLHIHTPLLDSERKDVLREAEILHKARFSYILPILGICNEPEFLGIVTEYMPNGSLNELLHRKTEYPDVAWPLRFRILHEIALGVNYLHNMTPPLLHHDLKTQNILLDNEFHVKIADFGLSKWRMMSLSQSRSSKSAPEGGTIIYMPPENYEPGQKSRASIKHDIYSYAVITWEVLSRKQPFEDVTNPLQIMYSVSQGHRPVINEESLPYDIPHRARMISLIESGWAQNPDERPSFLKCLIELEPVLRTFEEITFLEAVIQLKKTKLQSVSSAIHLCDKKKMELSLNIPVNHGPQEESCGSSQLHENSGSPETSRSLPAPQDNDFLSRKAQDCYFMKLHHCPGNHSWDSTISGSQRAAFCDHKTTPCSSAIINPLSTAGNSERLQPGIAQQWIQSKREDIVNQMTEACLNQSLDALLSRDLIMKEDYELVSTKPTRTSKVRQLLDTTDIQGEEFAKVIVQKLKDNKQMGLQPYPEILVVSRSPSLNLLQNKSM
Test [20] shares this target. The conditions noted are these: at 10 µM.

Serine/threonine-protein kinase PLK1 (Homo sapiens), sequence (P53350 whole entry): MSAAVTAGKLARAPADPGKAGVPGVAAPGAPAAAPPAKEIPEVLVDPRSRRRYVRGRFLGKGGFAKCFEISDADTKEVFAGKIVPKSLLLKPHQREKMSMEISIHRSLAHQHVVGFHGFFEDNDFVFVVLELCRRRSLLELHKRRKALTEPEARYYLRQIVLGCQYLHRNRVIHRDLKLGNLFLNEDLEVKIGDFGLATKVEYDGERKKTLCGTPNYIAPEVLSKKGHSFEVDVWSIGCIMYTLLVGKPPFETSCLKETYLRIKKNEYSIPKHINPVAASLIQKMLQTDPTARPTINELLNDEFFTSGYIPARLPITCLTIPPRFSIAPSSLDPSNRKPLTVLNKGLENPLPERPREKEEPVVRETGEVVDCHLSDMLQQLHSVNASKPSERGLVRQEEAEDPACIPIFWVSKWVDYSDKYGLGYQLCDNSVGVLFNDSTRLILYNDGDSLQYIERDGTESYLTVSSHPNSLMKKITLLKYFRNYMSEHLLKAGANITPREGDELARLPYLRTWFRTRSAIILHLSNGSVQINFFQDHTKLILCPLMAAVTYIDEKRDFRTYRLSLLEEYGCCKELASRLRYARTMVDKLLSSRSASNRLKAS
Serine/threonine-protein kinase PLK3 (Homo sapiens), sequence (Q9H4B4 whole entry, looked up): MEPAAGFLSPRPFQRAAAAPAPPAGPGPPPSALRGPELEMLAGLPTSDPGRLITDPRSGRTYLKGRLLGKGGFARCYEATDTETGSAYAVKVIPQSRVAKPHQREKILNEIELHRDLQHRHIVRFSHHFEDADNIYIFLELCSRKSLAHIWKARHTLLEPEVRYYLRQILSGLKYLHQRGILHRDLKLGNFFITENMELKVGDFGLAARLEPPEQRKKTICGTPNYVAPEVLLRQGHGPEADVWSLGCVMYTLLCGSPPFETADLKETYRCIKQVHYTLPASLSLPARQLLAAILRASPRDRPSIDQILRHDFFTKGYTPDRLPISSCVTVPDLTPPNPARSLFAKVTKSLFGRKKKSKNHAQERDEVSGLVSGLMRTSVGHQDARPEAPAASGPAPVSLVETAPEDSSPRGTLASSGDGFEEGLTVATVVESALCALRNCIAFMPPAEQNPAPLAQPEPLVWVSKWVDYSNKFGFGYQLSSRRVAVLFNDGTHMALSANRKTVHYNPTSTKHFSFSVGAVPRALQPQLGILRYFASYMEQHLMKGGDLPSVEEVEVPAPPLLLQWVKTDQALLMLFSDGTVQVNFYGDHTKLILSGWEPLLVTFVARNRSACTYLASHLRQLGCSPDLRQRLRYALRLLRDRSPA
Serine/threonine-protein kinase pim-2 (Homo sapiens), sequence (Q9P1W9 whole entry, looked up): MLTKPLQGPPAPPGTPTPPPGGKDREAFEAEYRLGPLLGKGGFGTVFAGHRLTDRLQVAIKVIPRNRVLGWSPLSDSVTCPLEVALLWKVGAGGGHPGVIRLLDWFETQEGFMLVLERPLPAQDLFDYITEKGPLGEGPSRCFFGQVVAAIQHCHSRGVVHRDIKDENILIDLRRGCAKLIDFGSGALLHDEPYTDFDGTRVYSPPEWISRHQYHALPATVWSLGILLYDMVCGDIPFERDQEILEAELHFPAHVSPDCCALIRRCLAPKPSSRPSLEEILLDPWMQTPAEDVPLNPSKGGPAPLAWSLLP
Serine/threonine-protein kinase pim-1 (Homo sapiens), sequence (P11309 whole entry, looked up): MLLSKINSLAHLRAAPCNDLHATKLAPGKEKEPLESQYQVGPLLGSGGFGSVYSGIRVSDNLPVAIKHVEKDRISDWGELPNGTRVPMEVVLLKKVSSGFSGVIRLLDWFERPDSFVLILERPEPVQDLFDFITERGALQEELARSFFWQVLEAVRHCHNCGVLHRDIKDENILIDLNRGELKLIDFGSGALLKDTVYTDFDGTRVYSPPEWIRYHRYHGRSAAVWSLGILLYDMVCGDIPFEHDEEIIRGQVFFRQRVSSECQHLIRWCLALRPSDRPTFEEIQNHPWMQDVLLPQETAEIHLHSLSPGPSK
Tyrosine-protein kinase FRK (Homo sapiens), sequence (P42685 whole entry): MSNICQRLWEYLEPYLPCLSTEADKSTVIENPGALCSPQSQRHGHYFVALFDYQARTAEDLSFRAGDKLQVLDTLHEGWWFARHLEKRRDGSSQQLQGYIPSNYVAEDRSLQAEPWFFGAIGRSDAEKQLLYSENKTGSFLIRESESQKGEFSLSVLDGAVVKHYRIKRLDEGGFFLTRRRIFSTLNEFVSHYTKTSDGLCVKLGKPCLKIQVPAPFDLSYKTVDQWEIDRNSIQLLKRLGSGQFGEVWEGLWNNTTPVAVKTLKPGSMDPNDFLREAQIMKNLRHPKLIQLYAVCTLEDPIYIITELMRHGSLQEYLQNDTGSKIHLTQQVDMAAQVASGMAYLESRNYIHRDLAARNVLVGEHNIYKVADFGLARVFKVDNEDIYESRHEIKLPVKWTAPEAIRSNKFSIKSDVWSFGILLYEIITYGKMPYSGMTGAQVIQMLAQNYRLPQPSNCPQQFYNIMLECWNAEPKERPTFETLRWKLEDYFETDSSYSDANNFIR

With `CCn1cnc2c(Nc3cccc(Cl)c3)nc(N[C@@H]3CCCC[C@@H]3N)nc21`, the residual activity in [1] is 43%; in [2] it was 8%; in test [3], 78%; in test [4], 29%; in test [5] it was 94%; in test [6], 23%. In addition, the residual activity in [7] was determined as 97%; in [8], 39%; in test [9], 57%; in [10] it was 13%; in [11] it was 71%; in test [12], 47%. For the same compound, the residual activity was 94% (inactive) in [13]; 89% in [14]; 95% in test [15]; 51% in test [16]; 49% in [17]; 9% in [18]. The residual activity in test [19] came out at 75%; in test [20] it was 49%.

For `O=C1NC(=O)c2c1c1c3ccccc3n3c1c1c2c2ccccc2n1C1CCC3O1`, the residual activity is 71% in test [1]; 66% in test [2]; -2% in test [5]; 1% in test [6]; 6% in [7]; -2% in test [8]. The residual activity is 38% in test [9]; 45% in test [10]; 88% (inactive) in [13]; 94% in test [14]; 84% in test [15]; 53% in [16].

Consider `CN[C@@H]1C[C@H]2O[C@@](C)([C@@H]1OC)n1c3ccccc3c3c4c(c5c6ccccc6n2c5c31)C(=O)NC4`, for which the residual activity in [13] is 81% (inactive); in test [14] it was 50%; in test [15] it was 0%; in test [16] it was 0%.

For `COC(=O)[C@@]1(O)C[C@H]2O[C@]1(C)n1c3ccccc3c3c4c(c5c6ccccc6n2c5c31)C(=O)NC4`, the residual activity was 25% in [1]; 6% in [2]; 0% in [3]; 1% in test [4]; 10% in test [5]; 1% in test [6]. For the same compound, the residual activity in test [7] is 2%; in [8] it was -2%; in test [9], 31%; in test [10], 5%; in test [11], 50%; in test [12], 17%. The residual activity was 90% (inactive) in test [13]; 54% in test [14]; 2% in test [15]; 0% in [16]; 3% in [17]; -1% in test [18]. In addition, the residual activity in test [19] is 5%; in test [20], 3%.

Consider `O=C1Nc2ccc3ncsc3c2/C1=C/c1c[nH]cn1`, for which the residual activity in test [1] was 83%; in [2], 33%; in test [3], 47%; in test [4] it was 10%; in test [5], 26%; in [6], 5%. The residual activity turned out to be 13% in [7]; 3% in test [8]; 53% in [9]; 11% in test [10]; 84% in test [11]; 44% in test [12]. The residual activity in test [13] was 70% (inactive); in test [14] it was 68%; in [15], 24%; in [16], 6%; in [17], 79%; in test [18], 17%. Besides, the residual activity turned out to be 59% in [19] and 33% in test [20].

Take `CC(C)(C)c1cc(C=C(C#N)C#N)cc(Br)c1O`: the residual activity in test [1] was 100%; in [2], 76%; in test [3] it was 115%; in test [4] it was 106%; in [6], 51%; in [9] it was 105%. Also, the residual activity in test [10] was 104%; in test [11] it was 113%; in [12], 97%; in test [13], 102% (inactive); in test [14], 110%; in [15] it was 100%. The residual activity in test [16] stood at 68%; in test [19], 26%; in test [20], 16%.

Turning to `N/C(=N\[N+](=O)[O-])N/N=C\c1ccc(-c2cccc([N+](=O)[O-])c2)o1`, the residual activity was 88% in test [9]; 87% in [10]; 83% in test [11]; 78% in test [12]; 100% (inactive) in test [13]; 99% in test [14]. Also, the residual activity in test [15] amounted to 76%; in test [16] it was 91%; in test [20] it was 83%.

Take `O=[N+]([O-])/C=C/c1ccc2c(c1)OCO2`: the residual activity in [1] was determined as 105%; in test [2] it was 105%; in [3] it was 105%; in test [4] it was 114%; in test [5] it was 79%; in test [6], 85%. The residual activity in [7] came out at 134%; in test [8], 110%; in test [9] it was 101%; in test [10], 103%; in test [11] it was 96%; in test [12], 78%. For the same compound, the residual activity in test [13] is 96% (inactive); in test [14], 104%; in [15], 102%; in test [16], 96%; in test [17], 129%; in [18], 92%. For the same compound, the residual activity amounted to 100% in [19] and 88% in [20].

Take `CCc1nc(-c2ccc(OC)cc2)[nH]c1-c1ccncc1`: the residual activity in [1] worked out at 102%; in test [2] it was 100%; in test [3], 103%; in [4], 105%; in test [7], 126%; in test [8] it was 125%. The residual activity in test [13] is 106% (inactive); in test [14], 102%; in [16] it was 65%; in test [17], 115%; in [18], 114%; in test [19], 102%. In addition, the residual activity in test [20] worked out at 82%.
